In all, about 290,000 compounds went through this assay and about 3,000 (1%) were called active. Many of the other results were omitted from the sample, so actives are more common in it than they were. Values without a mark were called inactive. Rule as the data show it: active = inhibition mostly above about 36% (no sharp cut-off); inactive = mostly below about 34%.
Assay: NOD1 signaling inhibitors, primary screen, cell-based, luminescence, uHTS (AID 1578);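 also: HEK-293T reporter cells stimulated with the NOD1 agonist gamma-tri-DAP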
Details: NOD1-driven NF-kB luciferase reporter cells, at 4 µM, stronger effect = higher value

Row | SMILES | inhibition
1 | O=C(CSc1ccc2c(c1)OCCO2)Nc1ccc(N2CCOCC2)cc1 | -37.2%
2 | COc1cccc(/C=N/N2CCN(C3c4ccccc4-c4ccccc43)CC2)c1O | -6.4%
3 | O=C(C[n+]1cc(Br)cc(Br)c1)c1ccc(Cl)cc1 | -7.2%
4 | CCn1c(=O)cc(OCC(=O)NCc2cccs2)c2ccccc21 | -18.7%
5 | CCOc1ccc(NCCC(O)c2ccc(F)cc2)cc1 (configuration not stated) | 34.5% (active)
6 | COc1ccc2c(c1)C(=O)CC(c1ccccc1F)O2 (configuration not stated) | 5.9%
7 | CC(NC(=O)c1ccc2ccccc2n1)c1ccccc1 (configuration not stated) | -34.3%
8 | O=C(CSCc1cnn(-c2ccccc2)c1-n1cccc1)NCc1cccnc1 | 60.7% (active)
9 | CCNC1=C(Cl)C(=O)c2ccccc2C1=O | 4.8%
10 | CC(Oc1ccc(Cl)cc1Cl)c1nc(-c2ccc(NC(=O)c3ccncc3)cc2)no1 (configuration not stated) | 42.3% (active)
11 | COCCn1c(C)cc(C2=NNC(=Nc3ccc(Cl)cc3Cl)SC2)c1C | 13.9%
12 | COc1ccc2c(c1)N(C)/C(=C/c1cccc[n+]1C)S2 | 2.2%
13 | CCc1ccc2oc(C(=O)NCCc3ccc(S(N)(=O)=O)cc3)cc(=O)c2c1 | -0.9%
14 | O=c1c2ccccc2cnn1CCOc1ccccc1 | 67.1% (active)
15 | N=C1/C(=C/c2cccs2)C(=O)N=C2SN=C(SCc3ccccc3)N12 | 80.4% (active)
16 | O=C(c1ccc(Cl)c(S(=O)(=O)N2CCCC2)c1)N1CCN(c2ccc(F)cc2)CC1 | 0.4%
17 | Cc1ccccc1NC1=CC(=O)CC(C)(C)C1 | 1.1%
18 | COc1ccc(/C=C2\COc3ccccc3C2=O)c(OC)c1 | -27.3%
19 | CCC(C)C(NC(=O)C(CC(C)C)NC(=O)C(CO)NC(=O)C1CCC(=O)N1)C(=O)OC (configuration not stated) | -36%
20 | CCOc1ccc(CCNC(=O)COC(=O)C2CCN(S(=O)(=O)c3ccc(C)c(C)c3)CC2)cc1OCC | -4.1%
21 | COc1ccc(-n2c(C)cc(C(=O)CCl)c2C)cc1 | 39.1%
22 | C=CCOc1ccccc1CNc1ccc2c(c1)OCCO2 | 58.5% (active)
23 | O=C1c2ccccc2NC(c2ccccc2F)N1NS(=O)(=O)c1ccccc1 (configuration not stated) | -13%

Row | SMILES | inhibition
24 | O=C(Nc1cccnc1Cl)c1ccc2c(Cl)c3c(nc2c1)CCC3 | -39.9%
25 | CCCCOc1ccccc1C(=O)N(Cc1ccco1)C1CCS(=O)(=O)C1 (configuration not stated) | 25.4%
26 | COc1ccc(-c2csc(NC(=S)NC(=O)c3ccc(S(=O)(=O)N(C)C)cc3)n2)cc1OC | -1.9%
27 | COc1ccc(CNC(=O)c2cc3cccc(OC)c3oc2=N)cc1 | 4.1%
28 | O=C(O)c1cccc(CN2C(=O)S/C(=C/c3cccc([N+](=O)[O-])c3)C2=O)c1 | 1.5%
29 | Cc1ccc(S(=O)(=O)c2c(C)cc(C)[nH]c2=O)cc1 | -7.8%
30 | O=C(O)c1cccc(C(=O)c2cccc(C(=O)O)c2)c1 | -26.4%
31 | O=C1CSc2ccc(C(=O)N3CCN(c4ccccn4)CC3)cc2N1 | 0.1%
32 | CCOC(=O)C(=Cc1cc(=O)c(OC)co1)C(=O)OCC | -12.3%
33 | C#CC(=O)N(c1ccc(OC)cc1OC)C(C(=O)NC1CCCC1)c1cccs1 (configuration not stated) | 74.7% (active)
34 | CCC1=C/C(=C/c2sc3ccccc3[n+]2CC)CC(C)(C)C1 | -7.6%
35 | CCSc1n[nH]c2nc3c(c(=O)n12)C1(CCCCC1)Cc1ccccc1-3 | -13.1%
36 | Nc1nc(-c2ccccc2)c(N=Nc2ccc(Cl)cc2)s1 | 14.5%
37 | Cc1nc2ccc(NC(=O)c3cccs3)cc2c(=O)n1Cc1ccc(Cl)cc1 | 23%
38 | Cc1c(NC(=O)c2ccccc2)c(=O)n(-c2ccccc2)n1C | -17.8%
39 | CN(C)CCOc1cccc(Cl)c1 | -12.3%
40 | O=C(CSc1cccc2cccnc12)N/N=C/c1ccc(O)cc1 | -3.1%
41 | Cc1ccc(S(=O)(=O)N2CCN(c3ccnc4cc(Cl)ccc34)CC2)cc1 | 16.3%
42 | CC(=O)C1=C(O)C(=O)N(Cc2ccco2)C1c1cccc(F)c1 (configuration not stated) | -28%
43 | CC1COc2ccccc2N1C(=O)c1ccccc1Cl (configuration not stated) | 4.6%
44 | CS(=O)(=O)c1ccc2nc(NC(=O)c3ccc(NS(=O)(=O)c4ccc(F)c(F)c4)cc3)sc2c1 | -2.4%
45 | CN1C(=S)SC(/[N+]([O-])=C\c2ccc(Cl)cc2)C1(C)C (configuration not stated) | 84.4% (active)
46 | COc1ccc(C2CC(c3cccs3)=NN2S(C)(=O)=O)cc1 (configuration not stated) | -18%

Row | SMILES | inhibition
47 | COc1ccc(C(=O)C[n+]2ccc(N)c(C)c2C)cc1 | 59.4% (active)
48 | COc1ccc(C(=O)NCCCc2nc3ccccc3n2Cc2ccccc2C)cc1OC | -9.4%
49 | CCOc1ccc(CN(C)C(=O)c2ccc3ccccc3n2)cc1 | -22.9%
50 | Cc1cc(C)c(S(=O)(=O)N2CCOCC2)c(C)c1N(C)S(=O)(=O)c1ccccc1 | -19.6%
51 | CCOC(=O)C1CCN(c2ccc(-c3cccs3)nn2)CC1 | -0.9%
52 | CCCCNc1ccc(C(CC(N)=O)NC(=O)Cc2ccc(Br)cc2)cc1[N+](=O)[O-] (configuration not stated) | -9.3%
53 | CCCNc1cc(=S)nc(N)[nH]1 | 5%
54 | O=C1NC(=O)/C(=C\c2ccc(O)cc2O)S1 | -22.3%
55 | C=CCSc1nc(C)c(CC=C)c(=O)[nH]1 | -34.6%
56 | COc1ccccc1-c1nc(C#N)c(N2CCN(c3ccccc3)CC2)o1 | -2.9%
57 | O=C(CN1CC[n+]2c(-c3ccccc3)csc21)c1ccc(Br)cc1 | -9.1%
58 | COc1ccc(CCNC(=O)c2cc(C)oc2C)cc1 | -16%
59 | O=C(Cc1c(O)c2ccccc2oc1=O)c1ccc(C(F)(F)F)cc1 | -10.7%
60 | O=C(Cc1ccccc1)NC(=S)Nc1ccc2oc(-c3ccccc3F)nc2c1 | -99.4%
61 | O=S(=O)(O)c1cccc2c(N=Nc3ccc(O)c4ncccc34)cccc12 | 25.1%
62 | N#C/C(=N\Nc1ccc(Cl)cc1)C(=O)c1ccsc1 | 75.6% (active)
63 | CN1CCC(OC(=O)c2ccco2)CC1 | -32.4%
64 | Cc1[nH]c(-c2ccc(F)cc2)cc1C(=O)N1CCN(c2ccccc2)CC1 | -4.4%
65 | O=c1c2cc(Br)ccc2nc(-c2ccccc2)n1O | 6.1%
66 | Cc1[nH]n(-c2ccccc2)c(=O)c1/C=N/N1CCOCC1 | 6.6%
67 | CC(=O)c1nnn(-c2c(F)cccc2F)c1C | -11.8%
68 | COCCn1c(SCC(=O)Nc2ccc(S(N)(=O)=O)cc2)nc2ccccc21 | -3.5%
69 | CN(C)CCCNc1ncnc2scc(-c3ccccc3)c12 | -40.3%

Row | SMILES | inhibition
70 | Cc1ccc(O)c(C(CC(=O)NCc2ccco2)c2ccccc2)c1 (configuration not stated) | -21.1%
71 | CN1C2CCC1/C(=C\c1ccccc1)C(=O)/C2=C\c1ccccc1 | 36.3%
72 | CSc1ccccc1C(=O)Nc1cccc(N(C)S(C)(=O)=O)c1 | -8.4%
73 | CCOC(=O)/C(C#N)=C\C1=C(N2CCOCC2)CC(C)(C)OC1 | -33.6%
74 | Cc1ccc(C(=O)COC(=O)c2ccc(-c3cnc4ccccc4n3)cc2)cc1C | -22.2%
75 | CCOC(=O)C1CCN(S(=O)(=O)c2ccc(C)c(C)c2)CC1 | -13.2%
76 | O=C(O)c1cccnc1SCC(=O)C12CC3CC(CC(C3)C1)C2 | -9.5%
77 | COc1cc(OC)cc(-c2nnc(SCC(=O)Nc3cccc(C(=O)O)c3)s2)c1 | -32.1%
78 | CC(=O)Nc1cccc(CP(=O)(c2ccccc2)c2ccccc2)c1 | -3.5%
79 | CCN1C=C(Cc2ccccc2C)C2=C(C1)C(c1ccccc1C)C(C#N)=C(N)O2 (configuration not stated) | 71.8% (active)
80 | Cc1cccc2sc(N(CCCN(C)C)C(=O)c3ccc(S(=O)(=O)N4CCc5ccccc5C4)cc3)nc12 | 13%
81 | O=C(CSCc1ccccc1)Nc1ccc(F)cc1F | 7.2%
82 | CCOc1ccc(/C(O)=C2/C(=O)C(=O)N(c3ncccn3)C2c2ccc(C)cc2)cc1 (configuration not stated) | -0.8%
83 | O=C(CSc1ncnc2scc(-c3ccccc3)c12)Nc1ccc(C(=O)O)cc1 | 24.9%
84 | O=C(Nc1ccc(Br)cc1)c1cccc(N2C(=O)C3C4CCC(C4)C3C2=O)c1 (configuration not stated) | 11.1%
85 | O=C(Nc1cccc(S(=O)(=O)Nc2ccccc2F)c1)c1ccc2ccccc2n1 | 33.7%
86 | CCOC(=O)NC(=O)/C(C#N)=N\Nc1cccc(OC)c1 | -43%
87 | CCOC(=O)c1sc2ccccc2c1OC(=O)c1ccccc1 | 38.2%
88 | Cc1[nH]n2c(=O)cc(C(C)(C)C)nc2c1-c1ccccc1 | 85.3% (active)
89 | N#C/C(=C(/O)c1ccc([N+](=O)[O-])o1)c1nc2ccccc2[nH]1 | -7.3%
90 | CN(CCCC(=O)N1CCCC(C(N)=O)C1)S(=O)(=O)c1ccc(F)cc1 (configuration not stated) | -19.1%
91 | Cc1sc2nc(CSCC(=O)N(CCC#N)c3ccccc3)[nH]c(=O)c2c1C | -2.8%
92 | CCn1nc([N+](=O)[O-])c(C(C#N)c2nc3ccccc3n2C)c(Cl)c1=O (configuration not stated) | 32%

— PubChem BioAssay AID1578 (Sanford-Burnham Center for Chemical Genomics, 2009)
